Bioassay records: PubChem, several laboratories
Compounds with a hit are over-represented: about 1.6% of the library has one in this group of screens.
PTPN22 act: LYP (human) phosphatase activation; activation, % at 2 µM; 0.11% of 96,000 active; Q9Y2R2; recombinant LYP, DiFMUP fluorescence; 0 = plate median, 100 = signal doubled; AID 697;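 active = activation at 2 µM above a set limit, the mean plus 5 SD, cut at about 37% in these data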
Target sequence (Q9Y2R2 whole entry, looked up): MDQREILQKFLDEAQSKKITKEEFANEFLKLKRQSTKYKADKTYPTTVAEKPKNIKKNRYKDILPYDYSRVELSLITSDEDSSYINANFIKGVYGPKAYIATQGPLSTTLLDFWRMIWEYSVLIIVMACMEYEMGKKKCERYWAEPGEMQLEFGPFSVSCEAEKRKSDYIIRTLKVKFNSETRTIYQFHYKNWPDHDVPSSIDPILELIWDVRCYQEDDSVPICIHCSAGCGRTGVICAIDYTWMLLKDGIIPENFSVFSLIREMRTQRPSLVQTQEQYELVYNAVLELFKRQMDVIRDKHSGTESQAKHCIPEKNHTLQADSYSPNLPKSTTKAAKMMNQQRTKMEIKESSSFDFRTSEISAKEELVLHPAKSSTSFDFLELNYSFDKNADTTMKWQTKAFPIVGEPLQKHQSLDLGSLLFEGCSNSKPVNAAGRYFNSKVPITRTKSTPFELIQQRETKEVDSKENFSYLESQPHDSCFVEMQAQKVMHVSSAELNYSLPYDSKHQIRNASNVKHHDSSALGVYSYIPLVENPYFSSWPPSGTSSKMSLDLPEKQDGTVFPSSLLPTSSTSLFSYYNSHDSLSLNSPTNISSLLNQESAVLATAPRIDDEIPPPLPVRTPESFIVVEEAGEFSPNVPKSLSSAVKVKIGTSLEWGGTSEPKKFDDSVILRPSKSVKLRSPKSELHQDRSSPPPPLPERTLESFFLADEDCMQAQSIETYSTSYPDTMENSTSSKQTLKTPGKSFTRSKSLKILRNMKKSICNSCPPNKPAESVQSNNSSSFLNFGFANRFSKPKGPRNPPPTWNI
PLAP act: activators of human placental alkaline phosphatase | P05187 | purified PLAP enzyme, luminescent substrate read-out; hits give high values | activation fold at 20 µM | 1.2% of 96,000 active; in the data active = activation fold above about 2
MT1-MMP txn act: MT1-MMP promoter transcription activation; activation factor at 10 µM; HT1080 MT1-MMP promoter luciferase reporter, luminescence, overnight; hits give high values; 0.16% of 86,000 active; AID 750;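 active = activation factor of at least 2 for MT1-MMP transcription at 10 µM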
TNAP act mid DEA: human TNAP activation, intermediate phosphate acceptor. activation factor at 20 µM. 64,000 tested, under 10 active. P05186. purified TNAP, CDP-star luminescence, 100 mM DEA, 30 min; hits give high values; scale: 0 levamisole-inhibited, 1 vehicle-only enzyme;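 active = activation factor of at least 2 at 20 µM, relative to controls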
PTPN22 inh 2: LYP (human) phosphatase inhibition; AID 640; recombinant LYP catalytic domain, DiFMUP fluorescence; 0.21% of 96,000 active; Q9Y2R2; inhibition, % at 2 µM;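 active = inhibition at 2 µM at or above a set limit, the screen mean plus 3 SD, cut at about 24% in these data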;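 also: 0% = DMSO with enzyme and 100% = enzyme fully blocked by orthovanadate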
Starred values were filed as active, the others as inactive.

O=C(CN1CCN(S(=O)(=O)c2ccc(Cl)cc2)CC1)NC(=O)NC1CCCCC1 was read as PTPN22 act 1.2, PLAP act 2* and PTPN22 inh 2 -3.7.
For COCc1[nH]nc2c1C(c1ccccc1OC)C(C#N)=C(N)O2 (stereo not drawn) the results were PLAP act 1, MT1-MMP txn act 1.2 and TNAP act mid DEA 0.9.
For COc1ccc(-c2nc3c(Br)c(N)c(Br)cc3o2)cc1 the results were PTPN22 act 1.9, MT1-MMP txn act 1.7, TNAP act mid DEA 0.9 and PTPN22 inh 2 -5.3.
Screening COC(=O)[C@@]1(Cc2ccc(F)cc2)[C@H]2c3cc(C(=O)N(C)C)n(Cc4ccc(C(F)(F)F)nc4)c3C[C@H]2CN1C(=O)c1ccccc1 returned MT1-MMP txn act 1.2.
COC(=O)[C@@H]1C[C@@H]2CC[C@@H](O)C[C@@H]2N1CC1CCCCC1 was read as MT1-MMP txn act 1.9.
`C=CCNC(=S)NNC(=O)c1ccc(OC(C)C)cc1` gave PTPN22 act -3.4, PLAP act 2.4*, MT1-MMP txn act 1.1 and PTPN22 inh 2 5.2.
For O=C(Cn1cnc2ccccc2c1=O)Nc1nnc(SCc2ccccc2)s1 the results were PTPN22 act -13.5, PLAP act 1 and PTPN22 inh 2 16.3.
Cc1nc(S/C(=C/c2ccc(-c3cccc(Cl)c3)o2)C(=O)O)n[nH]1 was read as PTPN22 act -20.8, PLAP act 1.2 and PTPN22 inh 2 24.4*.
Screening CCn1c(-c2cc(-c3ccc(OC(C)C)cc3)nc3ccccc23)n[nH]c1=S returned PTPN22 act 2.7, PLAP act 2.2* and PTPN22 inh 2 0.2.
Cc1cc(C)n(-c2nc(Nc3ccccc3)nc(-n3nc(C)cc3C)n2)n1 was read as PTPN22 act -2.8, PLAP act 1.1, MT1-MMP txn act 1.2, TNAP act mid DEA 0.9 and PTPN22 inh 2 2.4.
COC(=O)[C@H](Cc1ccccc1)NC(=O)[C@]1(C)C[C@H]1[C@H](NC(=O)OCc1ccccc1)c1ccccc1 was read as MT1-MMP txn act 1.1.
`O=C1N/C(=N\N=C\c2cccnc2)SC1Cc1ccc(SC(F)F)cc1` (stereo not drawn) gave PTPN22 act -8.4, PLAP act 2.1* and PTPN22 inh 2 10.0.
Cc1ccc(S(=O)(=O)NNC(=O)C(=O)NNc2ccccn2)cc1 was read as PTPN22 act -3.5, PLAP act 2.4* and PTPN22 inh 2 8.5.
COc1cccc(/C=N/Nc2nc(Nc3ccccc3)nc(-n3nc(C)cc3C)n2)c1O was read as PTPN22 act -12.2, PLAP act 2.3* and PTPN22 inh 2 11.8.
O=C(CN1CCN(S(=O)(=O)c2ccccc2)CC1)NC(=O)NC1CCCCC1 was read as PTPN22 act 4.0, PLAP act 1.7 and PTPN22 inh 2 -5.6.
For O=c1[nH]c(-c2ccccn2)nc2ccccc12 the results were PTPN22 act 0.2, PLAP act 2.4*, MT1-MMP txn act 1.3, TNAP act mid DEA 1.1 and PTPN22 inh 2 -2.5.
`CCC1=C2CC[C@H]3C(=O)N(CC(=O)OC)C(=O)[C@H]3[C@H]2[C@@]2(C)C(=NCCc3c[nH]c4ccccc34)OC(=O)N2C1=O` gave MT1-MMP txn act 1.1.
O=C(CN(Cc1ccco1)C(=O)CNS(=O)(=O)c1ccc(F)cc1)NCc1ccc(F)cc1 was read as PTPN22 act -2.7, PLAP act 1.1, MT1-MMP txn act 1.1, TNAP act mid DEA 6.1* and PTPN22 inh 2 0.3.
Screening CCOC(=O)Cc1[nH]nc2c1C(c1cccc(OC)c1OC)C(C#N)=C(N)O2 (stereo not drawn) returned PLAP act 2.2*, MT1-MMP txn act 1 and TNAP act mid DEA 1.
For CCCCc1c2ccccc2nc2[nH]c3ccccc3c12 the results were MT1-MMP txn act 1.2.
Screening O=C(Nc1cccn(Cc2c(Cl)cccc2Cl)c1=O)c1ccccc1Cl returned PTPN22 act 3.0, PLAP act 0.9 and PTPN22 inh 2 -0.6.
For O=C(CSc1ncn[nH]1)N1CCN(S(=O)(=O)c2ccc(Cl)cc2)CC1 the results were PTPN22 act -4.8, PLAP act 2.1*, MT1-MMP txn act 1 and PTPN22 inh 2 6.3.
COC(=O)[C@@]1(C)C=C[C@@H](Cc2ccccc2)N1C was read as MT1-MMP txn act 1.
